Hit rate of the full screen: of about 130,000 compounds, about 2,500 (1.9%) were called active.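 How the source made its calls: active means signal ratio slope over the read window, or its plate-corrected B-score, at least 3 SD from the plate mean, either direction; inactive means the rest.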 Many of the other results were omitted from the sample, so actives are more common in it than they were.
molecular target: ATP-sensitive inward rectifier potassium channel 1 (Homo sapiens) (UniProt P48048); assay: ROMK potassium channel modulators, primary screen, cell-based, thallium flux, MLSMR library (AID 1918); details: Tet-inducible ROMK, thallium flux fluorescence; at 10 µM; actives lie on both sides;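 further: B-score of the F/F0 ratio slope over 7 to 12 s after thallium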
Sequence (P48048 whole entry, looked up): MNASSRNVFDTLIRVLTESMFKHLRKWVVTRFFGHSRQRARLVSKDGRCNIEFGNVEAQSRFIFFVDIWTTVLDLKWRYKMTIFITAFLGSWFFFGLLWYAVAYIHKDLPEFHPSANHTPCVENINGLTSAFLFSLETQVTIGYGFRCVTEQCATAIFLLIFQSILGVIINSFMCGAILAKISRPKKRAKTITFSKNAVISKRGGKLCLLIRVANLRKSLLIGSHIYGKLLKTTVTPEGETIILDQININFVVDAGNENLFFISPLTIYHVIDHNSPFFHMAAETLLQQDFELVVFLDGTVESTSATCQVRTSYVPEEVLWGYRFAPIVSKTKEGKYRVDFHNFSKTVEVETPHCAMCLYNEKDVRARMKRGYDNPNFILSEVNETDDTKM

Compound | B-score
O=c1[nH]c(CSc2ccccc2)nc2c1oc1ccccc12 | 0.176 (inactive)
CCN(CC)S(=O)(=O)c1ccc(NC(=O)c2cccnc2Cl)c(NC(=O)c2cccnc2Cl)c1 | 0.845 (inactive)
COc1cc2c(cc1OC)C(/C=C/c1ccco1)=NCC2 | -7.44 (active)
COC(=O)c1ccc(NCC(=O)N2CCCCCC2)cc1 | -0.512 (inactive)
CCn1cc(C(=O)Nc2cc(C)ccc2C)c(=O)c2ccc(C)nc21 | 0.0033 (inactive)
CCOC(=O)Cc1csc(NC(=O)CSc2ccc(Br)cc2)n1 | -2.72 (active)
COc1cccc(CC2(CO)CCCN(CC3=Cc4cc(OC)ccc4OC3)C2)c1 (stereo not given) | -0.447 (inactive)
Cn1c(CNc2nc(-c3ccccc3)cs2)nnc1SCC(=O)c1ccccc1 | -4.43 (active)
COC(=O)c1c(C)oc(C)c1S(=O)(=O)NCc1ccc(Cl)cc1 | -0.884 (inactive)
O=C(/C=C/c1ccc(N2CCOCC2)cc1)c1ccccc1 | -3.77 (active)
O=C(CCC1CCCN(C(=O)Cc2ccc(F)cc2)C1)N1CCN(c2ccccn2)CC1 (stereo not given) | 2.32 (inactive)
CNC(=O)C(=O)N/N=C/c1ccccn1 | 1.14 (inactive)
Cc1ccc(CNC(=O)C2CCCN(S(C)(=O)=O)C2)cc1 (stereo not given) | 0.0583 (inactive)
COc1ccc(NC(=O)c2ccccc2CC[N+](=O)[O-])cc1 | 0.216 (inactive)
O=C(NNC(=S)NCCCN1CCOCC1)c1ccncc1 | -0.0357 (inactive)
CC(C)OCC(O)CN1CCN(C(c2ccccc2)c2ccccc2)CC1 (stereo not given) | -0.0404 (inactive)
CCc1nnc(NC(=O)Cc2cccs2)s1 | 0.627 (inactive)
Nn1c(SCC(=O)Nc2nccs2)nncc1=O | 1.33 (inactive)
Cc1ccc2c(c1)C(O)(CC(=O)c1cccc(-n3cccc3)c1)C(=O)N2 (stereo not given) | 0.00843 (inactive)
O=C(CN(C(=O)c1csnn1)c1cccc(F)c1)NCc1ccc(F)cc1 | 0.442 (inactive)

Compound | B-score
O=C(Nc1cccc(C(F)(F)F)c1)c1ccc(N2CCNCC2)c([N+](=O)[O-])c1 | -4.07 (active)
CCOc1ccc2cc(C#N)c(SCC(=O)OC)nc2c1 | -0.501 (inactive)
CCCc1ccc(OCC(=O)NNC(=S)NC(=O)c2ccco2)cc1 | 4.19 (active)
CCCC(c1nnnn1C(C)(C)C)N1CCN(Cc2ccccc2)CC1 (stereo not given) | -13.3 (active)
O=C(C(Cl)Cl)N1CCN(c2ccccn2)CC1 | 0.591 (inactive)
Cc1ccc(N(C(=O)c2ccc(S(=O)(=O)N(C)C)cc2)C2C=CS(=O)(=O)C2)cc1 (stereo not given) | -0.406 (inactive)
NS(=O)(=O)c1ccc(CCNC(=O)c2ccc([N+](=O)[O-])cc2[N+](=O)[O-])cc1 | 0.546 (inactive)
Cc1ccc(C(=O)N/C(=C\c2ccco2)C(=O)NC2CCS(=O)(=O)C2)cc1 (stereo not given) | 0.484 (inactive)
CCN(CC)CC1(O)CCN(C(=O)c2ccc(Cl)c(Cl)c2)CC1 | 0.898 (inactive)
CCOC(=O)C1=C(CN2CCCCCC2)NC(=O)NC1c1cccc([N+](=O)[O-])c1 (stereo not given) | -1.02 (inactive)
Fc1ccccc1Cn1cnc(NC(=S)NCCc2ccccc2)n1 | 0.722 (inactive)
CCNC(=O)CC1C(=O)N(c2ccc(OC)cc2)C(=S)N1CCc1ccncc1 (stereo not given) | 0.277 (inactive)
Cc1nccc(-c2ccc(-n3c(C)ccc3C)cc2)n1 | -1.01 (inactive)
CCC(C)(C)NC(=O)C(c1ccccn1)N(C(=O)c1csnn1)c1ccccc1 (stereo not given) | 0.633 (inactive)
COc1ccc(-c2nc(CN3CCN(c4ncccn4)CC3)c(C)o2)cc1C | -0.768 (inactive)
Cc1cc(C)c(C(N)=O)c(Cl)n1 | 0.133 (inactive)
CCOC(=O)CSc1nc2c(sc(=S)n2CCc2ccccc2)c(=O)n1Cc1ccco1 | 0.0111 (inactive)
S=C(NCc1ccc2c(c1)OCO2)NCc1ccco1 | -0.541 (inactive)
O=C(NC1CC1)C1CCCN(C(=O)NC2CCCCC2)C1 (stereo not given) | 0.0365 (inactive)
Cc1ccc(N2C(=O)CC(Nc3cccc4ccccc34)C2=O)cc1 (stereo not given) | -0.14 (inactive)

Compound | B-score
CCN(CC)C(=O)CN(c1cccc([N+](=O)[O-])c1)S(=O)(=O)c1ccccc1 | 0.165 (inactive)
COc1cccc(CN2CCNC(=O)C2CC(=O)N(C)CCc2ccccn2)c1 (stereo not given) | 0.0523 (inactive)
c1ccc2c(c1)CSc1sccc1C2=C1CCNCC1 | -2.98 (active)
O=C(Cc1ccc([N+](=O)[O-])cc1)N/N=C/c1ccco1 | -1.24 (inactive)
COc1ccc(CCNC(=O)CSc2nnc(CNC(=O)c3cccs3)o2)cc1OC | -0.208 (inactive)
O=C(Cn1nc(CNc2ccc(Cl)cc2)[n+]2c1CCCCC2)c1ccc(Cl)cc1 | -3.24 (active)
CCc1cccc2c(=O)c(C(=O)NCCCOC)c[nH]c12 | 0.0144 (inactive)
Cc1ccnc(SCC(N)=O)n1 | 0.191 (inactive)
COc1ccc(-c2onc(C)c2-c2ccc3c(c2)OCCO3)c(O)c1 | -0.0517 (inactive)
CN(C)c1cc(-c2ccc(F)cc2)oc(=O)c1Cl | 0.334 (inactive)
O=C(N/N=C/c1ccc(OCC2COCCO2)cc1)c1ccc(Br)cc1 (stereo not given) | 0.0877 (inactive)
O=C(O)c1ccccc1C(=O)Nc1ccccc1[N+](=O)[O-] | -0.117 (inactive)
OCC1(Cc2ccccc2)CCN(Cc2cc3ccccc3o2)CC1 | -2.42 (inactive)
CC(Nc1nc(N2CCOCC2)nc2ccccc12)c1ccccc1 (stereo not given) | -0.474 (inactive)
CCn1c(=N)c(C(=O)NCCCOC)cc2c(=O)n3cccc(C)c3nc21 | -1.26 (inactive)
CCOc1ccc(C(C)C)cc1S(=O)(=O)n1nc(C)cc1C | -0.531 (inactive)
COc1ccc(C(CCNCc2ccccc2F)c2ccc(F)cc2)cc1 (stereo not given) | -2.56 (active)
Cc1ccc(-c2csc(NNC(=O)c3ccccc3)n2)cc1 | -0.0341 (inactive)
O=C(CCC(=O)OCc1ccc(Cl)cc1)Nc1ccccc1 | 1.21 (inactive)
CCCOc1ccccc1C(=O)NCCCC(=O)O | 0.945 (inactive)
